“And” between values parts separate entries of the source, which are not always exact repeats. Identical values can stand only once. Inconclusive results are not listed. The source made the active and inactive calls.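 How the source made its calls, unless noted: active means normalized viability below 100% at a tested concentration; inactive means the rest.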
What was measured:
[1] = growth inhibition of DIPG glioma cells, dose response, cell-based, SU-DIPG-XVII, MIPE5.0, CellTiter-Glo, qHTS (AID 1347060; cut-off not given, nearly all actives have AC50 up to about 26 µM;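 on AC50: cells exposed to compound for 48 hours before viability readout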); settings: SU-DIPG-XVII viability, CellTiter-Glo ATP luminescence
[2] = growth inhibition of DIPG glioma cells, dose response, cell-based, SU-DIPG-XIII, MIPE4.0, CellTiter-Glo, qHTS (AID 1347061; cut-off not given, nearly all actives have AC50 up to about 37 µM;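 further: cells exposed to compound for 48 hours before readout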); settings: SU-DIPG-XIII viability, CellTiter-Glo ATP luminescence
[3] = growth inhibition of DIPG glioma cells, dose response, cell-based, JHH-DIPG-1, MIPE4.0, CellTiter-Glo, qHTS (AID 1347062; cut-off not given, nearly all actives have AC50 up to about 27 µM;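 on AC50: cells exposed to compound for two days before readout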); settings: JHH-DIPG-1 viability, CellTiter-Glo ATP luminescence
[4] = growth inhibition of DIPG glioma cells, dose response, cell-based, SU-DIPG-IV, MIPE4.0, CellTiter-Glo, qHTS (AID 1347063; cut-off not given, nearly all actives have AC50 up to about 30 µM;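 further: compound exposure lasted 48 hours before the viability readout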); settings: SU-DIPG-IV viability, CellTiter-Glo ATP luminescence
[5] = growth inhibition of DIPG glioma cells, dose response, cell-based, SU-DIPG-XIII, MIPE5.0, CellTiter-Glo, qHTS (AID 1347064; cut-off not given, nearly all actives have AC50 up to about 23 µM;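 on AC50: cells exposed to compound for 48 hours before the viability read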); settings: SU-DIPG-XIII viability, CellTiter-Glo ATP luminescence
[6] = viability loss in pontine glioma line – cell-based, SU-DIPG-XXV, MIPE5.0, CellTiter-Glo, qHTS, dose response (AID 1347065; cut-off not given, nearly all actives have AC50 up to about 26 µM;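 further: cells exposed to compound for 48 hours before ATP readout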); settings: CellTiter-Glo ATP luminescence
[7] = SU-DIPG-VI glioma cell viability, MIPE4.0 library, CellTiter-Glo luminescence, qHTS (AID 1347066; cut-off not given, nearly all actives have AC50 up to about 30 µM;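 further: cells exposed to compound for 48 hours before readout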); settings: CellTiter-Glo ATP luminescence
[8] = JHH-DIPG-1 glioma cell viability, MIPE5.0 library, CellTiter-Glo luminescence, qHTS (AID 1347067; cut-off not given, nearly all actives have AC50 up to about 26 µM;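 further: cells exposed to compound for 48 hours before readout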); settings: JHH-DIPG-1 glioma viability, CellTiter-Glo ATP luminescence
[9] = sensitizers of A549 cells to miR-34 induction, primary screen, imaging, A549 dox-inducible miR-34, nuclei and caspase counts (AID 1347080;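 active means compounds whose cell count with miR-34 switched on is under 0.7 times the count with it off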); settings: A549 miR-34 inducible, Hoechst nuclei count, 48 h
[10] = SU-DIPG-XXV glioma cell viability, MIPE5.0 library, qHTS (AID 1347068; cut-off not given, nearly all actives have IC50 up to about 30 µM;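 further: cells exposed to compound for 48 hours before viability readout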)
[11] = modifiers of HSF1 nuclear foci, imaging, Selleck Cancer Library (AID 1347162; in the data active means plate-normalised HSF1 focus index below about 0.46); settings: human cells, at 10 µM; SSMD: measured here: HSF1 foci SSMD mean; cell count: measured here: cell number; plate-normalised HSF1 focus index: stronger effect = lower value
[12] = survival rescue of mitochondrial mutant cells in low glucose, primary screen, MELAS cybrids, Rieske KO mouse fibroblasts, CellTiter-Glo (AID 1508586;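 active means mean z-score across replicates of 1.96 or higher in either the MELAS or the Rieske mutant cell line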;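 further: z relative to plate mean and SD of compound and empty wells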)
[13] = ovarian cancer cell viability with rucaparib, profiling panel, oncology-focused library, rucaparib conditional (AID 1508598); settings: patient-derived ovarian cancer cells, CellTiter-Glo viability, 144 h, stronger effect = lower value
[14] = stronger effect = lower value, cell number ratio, induced over uninduced
[15] = measured here: relative caspase fold change +Dox/-Dox
[16] = measured here: total cells with miR-34 induction, stronger effect = lower value
[17] = measured here: total cells without miR-34 induction
[18] = MELAS cybrid survival, CellTiter-Glo 48 h, stronger effect = higher value
[19] = Rieske KO mouse fibroblast survival, CellTiter-Glo 72 h

CCCNC(=O)[C@H]1O[C@@H]1C(=O)N[C@H](C(=O)N1CCC[C@H]1C(=O)OC)C(C)CC (stereo partly specified)
4190: cell count [9, 16]
1.21: fold change [9, 15]
inactive: fold change [9, 14] 0.991
active: AC50 [1] 16.6 µM | AC50 [2] 16.6 µM | AC50 [3] 16.6 µM | AC50 [4] 16.6 µM | AC50 [5] 11.8 µM | AC50 [6] 13.2 µM | AC50 [7] 10.5 µM | AC50 [8] 11.8 µM
4230: cell count [9, 17]

CC(C)(O)c1cc2nc(-c3cnc(N)nc3)nc(N3CCOCC3)c2s1
active: AC50 [1] 1.18 µM | AC50 [2] 0.59 µM | AC50 [3] 0.833 µM | AC50 [4] 0.0526 µM | AC50 [5] 1.05 µM | AC50 [6] 0.417 µM | AC50 [7] 0.148 µM | IC50 [10] 1.18 µM

CCCCCCCCc1ccc(CCC(N)(CO)CO)cc1
inactive: fold change [9, 14] 0.951 and 0.892 | plate-normalised HSF1 focus index [11] 0.589 | z-score [12, 18] -0.312 | viability ([13]; at 0.000305 µM, OCI-C5x cells, with rucaparib 10 µM, 100% = cells with rucaparib alone) 106% | viability ([13]; at 0.000305 µM, OCI-C5x cells, without rucaparib) 117% | viability ([13]; at 0.000305 µM, OCI-P5x cells, with rucaparib 20 µM, 100% = cells with rucaparib alone) 107% | viability ([13]; at 0.000305 µM, OCI-P5x cells, without rucaparib) 111% | viability ([13]; at 0.00122 µM, OCI-C5x cells, with rucaparib 10 µM, 100% = cells with rucaparib alone) 110% | viability ([13]; at 0.00122 µM, OCI-C5x cells, without rucaparib) 112% | viability ([13]; at 0.00488 µM, OCI-C5x cells, with rucaparib 10 µM, 100% = cells with rucaparib alone) 101% | viability ([13]; at 0.00488 µM, OCI-C5x cells, without rucaparib) 122% | viability ([13]; at 0.00488 µM, OCI-P5x cells, without rucaparib) 103% | viability ([13]; at 0.0195 µM, OCI-C5x cells, with rucaparib 10 µM, 100% = cells with rucaparib alone) 111% | viability ([13]; at 0.0195 µM, OCI-C5x cells, without rucaparib) 120% | viability ([13]; at 0.0195 µM, OCI-P5x cells, without rucaparib) 106% | viability ([13]; at 0.0781 µM, OCI-C5x cells, with rucaparib 10 µM, 100% = cells with rucaparib alone) 102% | viability ([13]; at 0.0781 µM, OCI-C5x cells, without rucaparib) 106% | viability ([13]; at 0.313 µM, OCI-C5x cells, with rucaparib 10 µM, 100% = cells with rucaparib alone) 112% | viability ([13]; at 0.313 µM, OCI-C5x cells, without rucaparib) 108% | viability ([13]; at 0.313 µM, OCI-P5x cells, with rucaparib 20 µM, 100% = cells with rucaparib alone) 108% | viability ([13]; at 0.313 µM, OCI-P5x cells, without rucaparib) 113% | viability ([13]; at 1.25 µM, OCI-C5x cells, with rucaparib 10 µM, 100% = cells with rucaparib alone) 103% | viability ([13]; at 1.25 µM, OCI-C5x cells, without rucaparib) 121% | viability ([13]; at 5 µM, OCI-C5x cells, without rucaparib) 129%
-8.05: SSMD [11]
5720 and 8490: cell count [9, 17]
0.756 and 0.682: fold change [9, 15]
3980: cell count [11]
-0.433: z-score [12, 19]
5440 and 7580: cell count [9, 16]
active: AC50 [1] 10.5 µM | AC50 [2] 23.5 µM | AC50 [3] 9.35 µM | AC50 [4] 3.72 µM | AC50 [5] 18.6 µM | AC50 [6] 10.5 µM | AC50 [7] 23.5 µM | AC50 [8] 10.5 µM | viability ([13]; at 0.00122 µM, OCI-P5x cells, with rucaparib 20 µM, 100% = cells with rucaparib alone) 89.4% | viability ([13]; at 0.00122 µM, OCI-P5x cells, without rucaparib) 98% | viability ([13]; at 0.00488 µM, OCI-P5x cells, with rucaparib 20 µM, 100% = cells with rucaparib alone) 93.5% | viability ([13]; at 0.0195 µM, OCI-P5x cells, with rucaparib 20 µM, 100% = cells with rucaparib alone) 92.4% | viability ([13]; at 0.0781 µM, OCI-P5x cells, with rucaparib 20 µM, 100% = cells with rucaparib alone) 88.8% | viability ([13]; at 0.0781 µM, OCI-P5x cells, without rucaparib) 53.5% | viability ([13]; at 1.25 µM, OCI-P5x cells, with rucaparib 20 µM, 100% = cells with rucaparib alone) 64% | viability ([13]; at 1.25 µM, OCI-P5x cells, without rucaparib) 50.7% | viability ([13]; at 5 µM, OCI-C5x cells, with rucaparib 10 µM, 100% = cells with rucaparib alone) 90.1% | viability ([13]; at 5 µM, OCI-P5x cells, with rucaparib 20 µM, 100% = cells with rucaparib alone) 26% | viability ([13]; at 5 µM, OCI-P5x cells, without rucaparib) 0.383%

Cc1ccc(C(N)=O)cc1Nc1nccc(-c2cn(C(C)C)c3cnccc23)n1
active: AC50 [1] 9.34 µM | AC50 [2] 18.7 µM | AC50 [3] 9.35 µM | AC50 [4] 8.33 µM | AC50 [5] 11.8 µM | AC50 [6] 7.42 µM | AC50 [7] 13.2 µM | IC50 [10] 11.8 µM

CCCCCCCN(CC)CCCC(O)c1ccc(NS(C)(=O)=O)cc1 (stereo unspecified)
0.0673 and -0.0365: z-score [12, 19]
7740: cell count [9, 16]
0.577: fold change [9, 15]
inactive: outcome [1] | outcome [2] | outcome [3] | outcome [4] | outcome [5] | outcome [6] | outcome [7] | outcome [8] | fold change [9, 14] 0.916 | z-score [12, 18] -0.187 and 0.657
8450: cell count [9, 17]

Source: PubChem BioAssay
